PubChem BioAssay AID686979 (National Center for Advancing Translational Sciences (NCATS), 2013)
Values joined by “and” are separate entries in the source; they are usually repeats but may differ in a detail not shown here. Identical values can stand only once. The campaign covered roughly 420,000 compounds. About 50,000 (12%) were called active. Not shown: some 26% with an inconclusive outcome. The full list was thinned out, with actives kept by preference. Unmarked numbers belong to inactive results. Calls come from the whole dose curve; as a rule, active = well fitted inhibition curve with a large enough effect; inconclusive = small, poorly fitted or top-dose-only effect; inactive = flat fitted curve, though single readings scatter.

Test: qHTS for Inhibitors of human tyrosyl-DNA phosphodiesterase 1 (TDP1): qHTS in cells in presence of CPT; note: nearly all actives have a fitted effect of over 55% in size
Conditions: chicken DT40 Tdp1-/-;hTDP1 cells + 20 nM CPT, ATP luminescence, 48 h; series mostly up to 46.2 µM; activity change, negative = growth inhibition: at the top concentration
Summary of the method: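 Chicken DT40 Tdp1-/- cells complemented with human TDP1, 400 cells/well, exposed to compounds plus 20 nM camptothecin for at least 48 h at 37 C; viability read as ATP content by CellTiter-Glo luminescence.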
% is set by controls: 0 for no effect and ±100 for the full control effect; potency is the fitted concentration of half-maximal effect.

Structure (SMILES)	activity change, negative = growth inhibition	Potency
Cc1cnc(-n2ncc(C(=O)N3CCN(C(C)C)CC3)c2-c2ccco2)nc1-c1ccc(F)cc1	-0.952%	–
Nc1ncnc2c1ncn2[C@@H]1O[C@H](C(=O)NCC(F)(F)F)[C@@H](O)[C@H]1O	3.52%	–
Cn1c(=O)c2sccc2n2c(CCC(=O)NCc3ccccc3Cl)nnc12	-19%	–
O=C1NC(c2ccc(-c3ccccc3[N+](=O)[O-])o2)C(C(=O)c2ccc(Cl)cc2)C(O)(C(F)(F)F)N1 (stereo not given)	–	18.4 µM (active)
O=C(OCC1OC(Oc2ccc(O)cc2)C(O)C(O)C1O)c1ccccc1 (stereo not given)	-20%	–
CCCNC(=O)COc1coc(CN2CCN(Cc3ccccc3)CC2)cc1=O	-4.86%	–
CCC1CCCCN1S(=O)(=O)c1ccc(NC(=O)c2cc(=O)c3ccccc3o2)cc1 (stereo not given)	–	3.26 µM (active)
Cc1cc(=O)oc2cc(OCC(=O)Nc3nnc(C4CC4)s3)ccc12	1.7%	–
COc1ccc(S(=O)(=O)Nc2ccc3cn[nH]c3c2)cc1[N+](=O)[O-]	-29%	–
COc1ccc(Nc2cc(=O)oc3ccccc23)cc1	–	2.91 µM (active)
COc1ccc(CCN2C(=O)C3CC=C(C)CC3C2=O)cc1OC (stereo not given)	-29.7%	–
Cc1ccc(N(C(=O)Cc2cccs2)C(C(=O)NCC2CCCO2)c2ccncc2)cc1 (stereo not given)	0.789%	–
Cc1ccc(S(=O)(=O)NCC(=O)NNC(=O)c2ccc(Br)cc2)cc1C	8.9%	–
CCN(CC)C(=O)c1nc[nH]c1C(=O)N(C)Cc1ccccc1	4.56%	–
COc1ccc(CN2C(=O)C(CC(=O)NCCCCc3ccccc3)CC(C(=O)N3CCOCC3)=C2C)cc1 (stereo not given)	-23%	–
CSCCC(NC(=O)c1ccco1)C(=O)NCCc1ccc(F)cc1 (stereo not given)	–	inactive
CCOC(=O)C1(CCOc2ccccc2)CCN(Cc2cc(OC)cc(OC)c2)CC1	–	25.9 µM (active)
COc1cccc(CNC(C)C(=O)Nc2ccc(S(=O)(=O)N3CCCC3)cc2)c1 (stereo not given)	-18.1%	–
Nc1cc(N)nc(SCc2cccc(F)c2)n1	1.43%	–
CCN1CCC(O)(/C=C/c2ccc(C)cc2)C(C(=O)/C=C/c2ccc(C)cc2)C1 (stereo not given)	–	3.66 µM (active)
CCOc1ccccc1NC(=O)Cn1nnc(C(=O)NCc2cccs2)c1N	–	5.2 nM (active) and 130 nM (active)
CCc1nc2cc(C(=O)NCC3CCS(=O)(=O)C3)cc(NC(=O)c3ccccc3OC)c2n1C (stereo not given)	6.63% [at 9.04 µM]	–

Structure (SMILES)	activity change, negative = growth inhibition	Potency
COc1cccc(NC(=S)C(C#N)=C2N(C)c3ccccc3N2C)c1	2.93%	–
CCOc1ccc(N2CC(C(=O)N/N=C/c3sccc3C)CC2=O)cc1 (stereo not given)	9.79%	–
CN(C)C(CNC(=O)Cc1ccc([N+](=O)[O-])cc1)c1ccccc1 (stereo not given)	-2.26%	–
O=C(COC(=O)CCOc1ccccc1)Nc1cc(S(=O)(=O)N2CCCCC2)ccc1Cl	7.55%	–
Cc1ccc(Sc2cc(C(=O)c3ccccc3C(=O)O)ccc2[N+](=O)[O-])cc1	-8.99%	–
CC(OC(=O)c1ccc(Cl)cc1O)C(=O)NCCC1=CCCCC1 (stereo not given)	-9.5%	–
COc1ccc(S(=O)(=O)N2CCCCCC2)cc1C(=O)N(C)Cc1cccc(OC)c1OC	-28.8%	–
C/C(Cn1nnc2ccccc21)=N\OC(=O)c1cc(F)c(F)cc1Cl	-1.19%	–
CC1C(=O)N(Cc2ccccc2)c2ccccc2N1C(=O)c1ccccc1 (stereo not given)	–	23.1 µM (active)
O=C(COC(=O)COc1cccc(F)c1)NCC1CCCCC1	-5.73%	–
O=C(c1ccc(NS(=O)(=O)c2ccc3[nH]c(=O)[nH]c3c2)cc1)N1CCCCC1	5.76%	–
COc1ccc(C2OCC3(CO2)SC(=O)NC3=O)cc1OC (stereo not given)	15.1%	–
COc1cc(CNCCSc2nnnn2C)ccc1OCc1c(F)cccc1Cl	-28.8%	–
COCCN1C(=O)N[C@@H](c2ccccc2)C(C(=O)OC)=C1C	-14.8%	–
COc1cc(NC(=O)CN2CCN(S(=O)(=O)c3ccc(Br)cc3)CC2)cc(OC)c1	-4.27%	–
N#C/C(=C\c1ccc(O)c(O)c1)C(N)=O	-2.05%	–
C=C1C([C@@]2(C)C(OC(C)=O)CC(=O)O[C@@](C)(COC(C)=O)C2CC(=O)OC)C(OC=O)C(OC(=O)C(O)C(C)CC)[C@]2(C)C(c3ccoc3)CC(=O)C12O (stereo not given in full)	–	2.59 µM (active)
Fc1ccccc1COc1cccc2cccnc12	6.88%	–
CC(C)C[C@H](CO)Nc1nc(N(C)c2cccc(Cl)c2)c2ncn(C(C)C)c2n1	–	16.4 µM (active)
CCN(C(=O)CSc1ncnc2c1cnn2-c1ccccc1)C1CCS(=O)(=O)C1 (stereo not given)	-4.58%	–
COC(=O)c1cccc(NC(=O)CSc2nc(C)cc(=O)[nH]2)c1	-4.36%	–
Clc1ccc2nc(CSc3ccccc3)cn2c1	-4.31%	–

Structure (SMILES)	activity change, negative = growth inhibition	Potency
CCN(c1ccccc1)S(=O)(=O)c1cc2c(cc1C)n(C)c(=O)c(=O)n2C	11.4%	–
COC(=O)C1CCN(C(=O)COC(=O)c2cc(S(=O)(=O)N3CCOCC3)ccc2C)CC1	2.81%	–
Cn1c(CNC(=O)c2ccccc2F)nnc1SCc1ccc(F)cc1	-7.86%	–
COc1ccc(S(=O)(=O)N2CCOCC2)cc1NC(=O)CC1CC2CCC1C2 (stereo not given)	-25.8%	–
COC(=O)c1ccc(CSc2ccc(S(=O)(=O)N3CCCCC3)cn2)cc1	-1.22%	–
O=C1NC(=O)C(c2ccc(Cl)cc2)N1 (stereo not given)	-9.04%	–
CC(=O)N(CN1C(=O)C2C3C=CC(C3)C2C1=O)c1cccc(Cl)c1 (stereo not given)	-1.76%	–
Cc1cccc(C)c1NC(=S)N1CCCCCC1	-7.74%	–
FC(F)(F)Oc1ccccc1C(c1nnnn1C1CCCCC1)N1CCN(C/C=C/c2ccccc2)CC1 (stereo not given)	–	18.4 µM (active)
COc1cc(Cl)c(S(=O)(=O)N2CCN(Cc3ccc4c(c3)OCO4)CC2)cc1Cl	-17.7%	–
CCOc1ccc(N(C)S(=O)(=O)c2cnc[nH]2)cc1	0.234%	–
NC(=O)c1ccc(-c2csnn2)cc1	-2.39%	–
CCOC(=O)CN(C(=O)COc1nc(-c2ccccc2)cc(C)c1C#N)c1ccc(F)cc1	-24.9%	–
O=C(CSc1nc2ccccc2c(=O)n1CCCO)N1CCc2ccccc21	-21.9%	–
COc1ccc(CCNS(=O)(=O)c2cn(C)nc2C)cc1	-18.1%	–
C/C(=N\NC(=O)OC(C)(C)C)c1ccc[nH]1	-10.6%	–
COc1cc2nnn(-c3ccncc3)c2cc1OC	1.19%	–
COc1ccc(C(=O)NC(C)Cn2nc(C)cc2C)cc1OC1CCN(C(C)=O)CC1 (stereo not given)	-1.86%	–
CCCCN(CC)CCCNC(=O)c1ccc(CSc2nc3ccncc3[nH]2)cc1	-5.2%	–
O=C1CSC(c2ccc(Cl)cc2)N1 (stereo not given)	-5.3%	–
COc1ccccc1N1CCN(c2nc(C)cc(=O)[nH]2)CC1	19.5%	–
